# Source: ChEMBL document CHEMBL3988442, “University of Dundee, Small-Polar-MMV Screening Library” (2021)
# In all, about 85,000 compounds went through this assay and about 440 (0.52%) showed an effect of 50% or more. Shown is part of a subset that was picked to be rich in strong results.
# Assay: In vitro enzyme assay to detect hydrolysis of chlorophenol red-beta-D-[…] directly proportional to the number of Toxoplasma stably expressing beta-galactosidase
# Assay type: functional, organism-based, Toxoplasma gondii
# Set-up: scale not given: in the data most compounds retested in dose-response had high values
Compound,Percent Effect (50 µM) [%],Percent Effect (10 µM) [%]
O=C(NCCO)Nc1nc2ccccc2s1,9.255,
Cc1ccc(-c2[nH]c3ccccc3c2C(=O)O)c(C)c1,,-0.6823
COCC1CCCCN1Cc1nc(-c2ccoc2)oc1C (stereo not drawn),,1.217
Cc1ccc(C(=O)N2CCN(c3nccs3)CC2)o1,7.068,
CNC(=O)NC(=O)CSc1ccccc1F,-1.003,
Fc1ccc(CN2CCCC2Cn2cncn2)c2ncccc12 (stereo not drawn),,-4.806
CCNC(=O)C(C)N (stereo not drawn),-4.292,
COc1ccc(NCC(=O)N2CCNC(=O)C2)c(C)c1,52.04,
O=C(NCc1cccc(Cl)c1)c1cnns1,-15.41,
CC(CN)C(=O)Nc1cn[nH]c1 (stereo not drawn),55.25,
Cc1cc(C)cc(NC(=O)CN2CCC(O)CC2)c1,5.146,
O=C(c1cnn(-c2ccccc2)c1)N1CCCCC1,-4.798,
CS(=O)(=O)C1CCCCN(C(=O)CC2CCSCC2)C1 (stereo not drawn),-13.3,
COc1ncccc1C(=O)NCC(=O)N1CCCC1,-2.429,
O=C(NCc1cccnc1)c1cn2cccnc2n1,-2.314,
COc1ccc(CN)nc1,5.444,
NC(=O)C(Cc1ccccc1)NS(=O)(=O)Cc1ccccc1Cl (stereo not drawn),,50.03
CN(C)CCC1CN(C(=O)CCc2cccs2)CCO1 (stereo not drawn),-11.11,
CC(C)CCC(=O)N1CCNCC1,-1.153,
Cc1ccc(CN2CCCn3c(nc(Cn4ccnc4)cc3=O)C2)o1,,95.97
CC(NC(=O)NCCCN1CCCCCC1=O)c1nncn1C (stereo not drawn),,20.07
Cc1cc(CN)nc(N2CCCC2)n1,-18.34,
Cc1cc(C)n(CC2CCCN2CCS(C)(=O)=O)n1 (stereo not drawn),,-2.075

Compound,Percent Effect (50 µM) [%],Percent Effect (10 µM) [%]
CSCC(CCO)NC(=O)c1cc(F)ccc1O (stereo not drawn),96.99,
N[C@@H]1CCC[C@@H](Oc2ccc(F)cc2Oc2cccc(F)c2)[C@@H]1O,,2.748
COC(=O)c1cnc2[nH]nc(C)c2c1,55.45,
COCC(C)S(=O)(=O)N1CCCCC1 (stereo not drawn),6.357,
Cc1cc(NC(=O)c2ccc(F)cc2)[nH]n1,-8.221,
Cc1cc(NC(=O)C(C)C)n(-c2nc(C)c(C)c(=O)[nH]2)n1,,91.77
CNCCCNS(=O)(=O)c1ccc(Br)c(C(C)=O)c1,7.594,
COc1cccc(CC(=O)N2CCNC(=O)C2)c1,4.575,
COCCn1ccnc1CN(C)[C@H]1COC[C@@H]1O,-5.172,
CCC(NC(=O)CCC(=O)OC)c1ccccc1 (stereo not drawn),-2.759,
O=C(NCCCN1CCCCC1)c1ccc(-n2ccc3ccccc32)s1,,79.49
CCC(CO)Nc1ncc(C(F)(F)F)cc1Cl (stereo not drawn),-11.03,
CCn1nc(C)c2nc(C(C)C)nc(NCC(C)C)c21,,49.36
Cn1cc(CN2C[C@@H]3COC[C@H](C(=O)Nc4cccnc4)[C@@H]3C2)cn1.O=C(O)C(F)(F)F.O=C(O)C(F)(F)F,,79.48
NCc1cccc(CN2CCCC2=O)c1,-4.942,
Cc1ccc(Cl)cc1NC(=O)CN1CCNC(=O)C1,47.59,
CCCc1nc(NCCOC)c2c(n1)c(C)nn2CC,,57.71
CCS(=O)(=O)CCC(=O)Nc1cccc(F)c1,5.162,
COC(=O)c1snc(-c2ccccc2)c1N,3.849,
O=C(O)C(F)(F)F.O=C([C@@H]1CCO[C@@H]2CCN(CC3CCOCC3)C[C@H]21)N1CCCO1,,-19.56
COc1ccc(S(=O)(=O)N2C[C@H]3CNC[C@@H](C2)O3)cc1,-2.543,
CC(C)(C)OC(=O)NCC1CC(N)C1 (stereo not drawn),6.843,
CCn1nc(C)c2nc(C(C)C)nc(NCc3ccccn3)c21,,23.92

Compound,Percent Effect (50 µM) [%],Percent Effect (10 µM) [%]
CN(C)CCCNCCC(Cc1ccccc1)C1CCOC(C)(C)C1.O=C(O)C(=O)O (stereo not drawn),,77.21
Cc1nc2c(c(NCCc3nc4c(s3)CCCC4)n1)CCNCC2,,-0.699
CN(CC(C)(CO)CO)C(=O)Nc1cc(F)cc(F)c1,,14.95
CC(C)(CO)NCC(O)c1cccc(Cl)c1 (stereo not drawn),48.83,
NC(=O)c1cc(N2CCCC2)nc2ccccc12,2.977,
CCCn1ncc(-c2ccnc(NC3CC(C)(C)NC(C)(C)C3)n2)c1C,,50.73
Cc1nc(CC(=O)NCc2csc(N3CCCC3)n2)cs1,,-6.671
Cc1scc(-c2nnc(SCC(N)=O)n2C)c1C,-29.64,
CCCN1CCC(CNc2ncccc2F)C1 (stereo not drawn),-12.03,
Cn1nnnc1SCCNC(=O)c1cc(Cl)ccc1F,98.81,
OC1CCCN(CCOc2ccccc2)C1 (stereo not drawn),1.087,
NC1CCN(c2ccccc2F)CC1,-9.36,
CCn1ccnc1CN(C)CCC(=O)NC(C)C,14.34,
COc1ccc(S(=O)(=O)Nc2cnc(N(C)C)nc2)cc1,,-8.947
Cc1nc(C2CCCN2CC(=O)NCCc2ccsc2)no1 (stereo not drawn),,7.324
NC(=O)NC(=O)CSc1ncccn1,-2.425,
Cc1ccc(CN(CCO)C(=O)c2cscn2)cc1,-0.4723,
CC(C)CC(=O)Nc1cc(C(C)C)n[nH]1,12,
CCC(N)C(=O)N1CCN(c2ccncc2Cl)CC1 (stereo not drawn),0.3763,
CN(Cc1ccccc1)C1(C(=O)NC(C)(C)CO)Cc2ccccc2C1,,-3.718
CC(C)n1cc(S(=O)(=O)N2CCCCC2)cn1,,1.913
CCOCC(O)CN(C)Cc1cccc(C(N)=O)c1 (stereo not drawn),-13.39,
CC1Cc2cc(CO)ccc2O1 (stereo not drawn),-10.07,

Compound,Percent Effect (50 µM) [%],Percent Effect (10 µM) [%]
Cc1ccccc1C1(O)CCN(Cc2ncc[nH]2)C1 (stereo not drawn),-4.711,
CCN1CCCN(C(=O)c2ccccc2COC)CC1,3.121,
OC(CNC1CCOCC1)c1cccc(OCc2ccccc2)c1 (stereo not drawn),,6.488
CC(=O)c1ccc(F)cc1NCC(=O)NC1CC1,5.192,
CC1CCN(C(=O)CN2CC(c3nc(C4CC4)no3)C2)CC1.O=C(O)C(=O)O,,-17.41
Nc1nc2c(c(NCc3ccncc3)n1)CCCC2,,12.09
CC(=O)c1c[nH]c(C(=O)NCc2cccnc2)c1,0.2894,
NCc1ccnc(OCC2CC2)c1,3.263,
CCS(=O)(=O)N(C)CC(=O)Nc1cc(C)on1,-10.63,
CCc1cc(=O)[nH]c(-n2nc(C3CC3)cc2NC(=O)C2CC2)n1,,96.09
O=C(NCCN1CCOCC1)c1ccc(-n2ccc3ccccc32)s1,,-1.22
COC(C)(C)C(=O)CSc1cc(C#N)ccn1,9.152,
COc1ccc(NC(=O)Cn2nc(C)c(C)cc2=O)cc1,,-1.054
OCCNc1nc2ccccc2s1,92.76,
NC(=O)C(Cc1ccccc1)NS(=O)(=O)Cc1ccccc1F (stereo not drawn),,-5.639
CCc1nc(CN2CCCC2C(=O)N(C)C)cs1 (stereo not drawn),6.641,
Cc1ccc(F)cc1C(=O)N[C@@H]1CCNC[C@H]1O,19.16,
Cc1cc(CN)sc1C,12.43,
CCC(=O)c1cccc(OC)n1,98.31,
CSCC(=O)NC(C1CCNCC1)[C@H]1C[C@@H](O)C1 (stereo partly drawn),54.38,
CCN(CC(C)C#N)C(=O)c1sccc1C (stereo not drawn),16.85,
COc1ccc(OC)c(N2C(=O)CCC2=O)c1,-4.608,
Cc1ccc(C(=O)N2CCN(c3nccn3C)CC2)o1,58.26,

Compound,Percent Effect (50 µM) [%],Percent Effect (10 µM) [%]
Cc1cncc(C(N)=O)c1,97.16,
Cc1cc(CN(C)C(=O)C2CCCN2S(C)(=O)=O)no1 (stereo not drawn),-2.48,
Cc1ccc(C(=O)N2C[C@@H](CO)[C@H](N(C)C)C2)cc1,0.785,
COC(=O)c1cccc(COC(=O)CCNC(C)=O)c1,-1.212,
Cn1nnc2c1C(COCC1CC1)CN(C(=O)Cc1ccsc1)C2 (stereo not drawn),,-4.213
COc1cccc(-c2cc(C(=O)Nc3nc[nH]n3)[nH]n2)c1,,20.51
Cc1cc(CNCc2c(C)nn(C)c2N2CCOCC2)no1,,-17.93
CNCC(=O)Nc1cc(Cl)c(OCCOC)c(Cl)c1,-0.6689,
Cc1ccc(O)c(CN(CCCn2ccnc2)Cc2ccc(C)s2)c1.O=C(O)CC(O)(CC(=O)O)C(=O)O,,4.169
CCc1nc2ccccc2c(=O)n1CC1(O)CCN(C(=O)COC)CC1.Cl,,54.94
N#Cc1ccnc(SCc2ccncc2)c1,30.75,
CCN(CC)c1nc(Nc2cccc(C(=O)O)c2)nc2ccccc12,,-21.05
O=C(NCc1cccnc1)c1ccc(C(F)(F)F)nc1,2.561,
O=C(CN1CCOCC1)N1CCCC(c2nnc[nH]2)C1 (stereo not drawn),-8.944,
CC(C)c1nnsc1CNC(=O)CCc1csc(N)n1,-4.031,
O=C1CCc2ccccc2N1Cc1ncccn1,0.3291,
CCCC(N)C(=O)N(C)Cc1cccc(N(C)C)c1 (stereo not drawn),89.59,
CCOCCCNc1nc2c(s1)c(C)nn2C,,-0.8738
O=C(CN1CCCC(c2ccn[nH]2)C1)Nc1nc2c(s1)CCC2 (stereo not drawn),,42.36
CCCc1ccc(C(=O)N2CCC(N)CC2)cc1,-1.427,
NS(=O)(=O)c1ccc(Sc2ccc(F)cc2F)nc1,-8.713,
Oc1ccccc1CN1CCCCCC1c1cccs1 (stereo not drawn),,10.91
Cc1cc(CN)nc(N(C)C)n1,87.02,

Compound,Percent Effect (50 µM) [%],Percent Effect (10 µM) [%]
COc1cccc2ccc(CN3CC[C@@H](O)C3)nc12,11.26,
Cc1ccc(CN(CCCn2ccnc2)Cc2ccccc2O)s1.O=C(O)CC(O)(CC(=O)O)C(=O)O,,-8.716
Cc1n[nH]c(SCC(=O)NC2CCCCC2)n1,32.19,
O=C(OCCOc1cccnc1)C1CC1,43.8,
N#Cc1ccc(NCc2cccc(OCC3CCCO3)c2)nc1 (stereo not drawn),,-17.65
O=C(NCCSC1CCCC1)c1cnccn1,,0.9702
O=C(NCC1CCN(C2CC2)C1)c1ccccc1F (stereo not drawn),13.84,
O=C1CCCCN1Cn1cnc2c(Br)cccc2c1=O,-5.958,
CC1(C)CNCCC(=O)C1,-1.716,
Cc1ccc(OCCN2CCOCC2)cc1,-4.655,
O=C1NCCN1CCNc1cc(C2CC(O)C2)ncn1 (stereo not drawn),17.22,
Cl.NC1CCc2nc(-c3ccncc3)nc(Nc3cccc(F)c3)c2C1 (stereo not drawn),,92.97
COc1ccc2[nH]cc(-c3ccnc(NC4CCCC4)n3)c2c1,,56.3
CC(C)S(=O)(=O)N1CCN(C(=O)c2cnn(C)c2Cl)CC1,,63.23
Cc1noc(C)c1C(=O)NC1CCN(CC2CC2)CC1,-0.3877,
CC1CCN(C(=O)Cn2cncc(Br)c2=O)CC1,8.773,
CS(=O)(=O)CCn1ccnc1-c1ccc(Cl)s1,-2.415,
NC(=O)C1CN(c2ccc3cccc(Br)c3n2)CCO1 (stereo not drawn),-8.237,
